# Measured values: PubChem BioAssay (Tox21)
# Results filed as inconclusive are left out. A call without a number means that no potency is given here. A number with no mark means an inactive call. Calls of active or inactive are those of the source. The call rests on the fitted dose curve; in most records, active means well fitted activation curve with a large enough effect in the repeat runs; inconclusive means weak or mixed curves; inactive means flat fitted curve, though single readings scatter.
# Experiment: A CellTox Green Cytotoxicity Assay to monitor cytotoxicity in HEK293 cells - 32 hour (AID 1224881); further: nearly all actives have a fitted effect of over 40% in size
# Details: CellTox Green fluorescence; series mostly up to 76.8 µM
# Method in brief: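 Homogeneous no-lysis format: HEK293 cell suspension mixed with CellTox Green reagent, seeded, incubated 5 h at 37 C/5% CO2, then dosed by pintool with compound in DMSO.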
# Potency means the concentration at half of the fitted maximal effect.
Compound,Potency,cytotoxicity increase
BrCCCCCCBr,inactive,
Nc1cnn(-c2ccccc2)c(=O)c1Cl,inactive,
Fc1cc(Br)ccc1CBr,inactive,
Nc1cc2c3c(c1)C(c1ccccc1)=N[C@@H](NC(=O)c1cccnc1)C(=O)N3CC2,inactive,
O=[N+]([O-])c1cc(Cl)c(Cl)c(Cl)c1,21.7 µM (active),
CCCSC(=O)N(CCC)CCC,inactive,
Cc1cc(C)c(C(=O)P(=O)(C(=O)c2c(C)cc(C)cc2C)c2ccccc2)c(C)c1,inactive,
CC(Oc1ccc(Oc2ncc(C(F)(F)F)cc2Cl)cc1)C(=O)O (stereo unspecified),inactive,
Cc1coc2c1CCC(C)C2 (stereo unspecified),inactive,
CC(N)=S,inactive,
CCN(CC)CCOC(=O)C(C)(c1ccccc1)c1ccccc1,inactive,
O=C1c2ccccc2C(=O)c2ccccc21,,6.55% [at 15.8 µM]
CCCCC(=O)Cl,inactive,
CCC(=O)C(CCN(C)C)(c1ccccc1)c1ccccc1,inactive,
c1cc2c(c(N3CCNCC3)c1)OCCO2,inactive,
CCCSC(=O)Cl,inactive,
N#CC(CCc1ccc(Cl)cc1)(Cn1cncn1)c1ccccc1 (stereo unspecified),54.9 µM (active),
CCOC(=O)NC(=S)Nc1ccccc1NC(=S)NC(=O)OCC,inactive,

Compound,Potency,cytotoxicity increase
ClC(Cl)Br,inactive,
C(CCOCC1CO1)COCC1CO1 (stereo unspecified),inactive,
OC(c1ccccc1)(c1ccccc1)C1CCNCC1,inactive,
CCN(CC)C(=O)[C@@H]1C=C2c3cccc4[nH]cc(c34)C[C@H]2N(C)C1,inactive,
CNC(=O)O/N=C(\C)SC,inactive,
N#CCBr,inactive,
CCCCCCI,inactive,
CC(CC(C#N)(c1ccccc1)c1ccccc1)N(C)C (stereo unspecified),inactive,
CS(=O)(=O)c1cc(C(F)(F)F)ccc1C(=O)c1cnoc1C1CC1,inactive,
C[C@]1(O)CC[C@H]2[C@@H]3CCC4=CC(=O)CC[C@]4(C)[C@@]3(F)[C@@H](O)C[C@@]21C,inactive,
O=C(Oc1ccc(Br)cc1)N1CCN2CCC1CC2,inactive,
COc1cc2c(cc1OC)[C@@]13CCN4CC5=CCO[C@H]6CC(=O)N2[C@H]1[C@H]6[C@H]5C[C@H]43,inactive,
CCCCCCBr,inactive,
CCN(CC)C(C)C(=O)c1ccccc1 (stereo unspecified),inactive,
O=NN1CCCCC1,inactive,
CN(N=O)C(N)=O,inactive,
OCCSCSCCO,inactive,
CCCCOC(=O)[C@@H](C)Oc1ccc(Oc2ccc(C#N)cc2F)cc1,inactive,
